Compound activity from PubChem BioAssay.
Cruzain noTriton – qHTS Assay for Promiscuous and Specific Inhibitors of Cruzain (without detergent); Potency, µM, for the others: max response, negative = inhibition, actives largely listed as inhibitors; AID 1476, 2009; purified cruzain, Z-FR-AMC fluorescence, no detergent; Cruzipain (Trypanosoma cruzi), P25779; 2.3% of 200,000 active;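 also: plate controls were enzyme without inhibitor for no effect and buffer without enzyme for full effect; nearly all actives have a fitted effect of over 40% in size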
Target sequence (P25779 123-467 limits assumed): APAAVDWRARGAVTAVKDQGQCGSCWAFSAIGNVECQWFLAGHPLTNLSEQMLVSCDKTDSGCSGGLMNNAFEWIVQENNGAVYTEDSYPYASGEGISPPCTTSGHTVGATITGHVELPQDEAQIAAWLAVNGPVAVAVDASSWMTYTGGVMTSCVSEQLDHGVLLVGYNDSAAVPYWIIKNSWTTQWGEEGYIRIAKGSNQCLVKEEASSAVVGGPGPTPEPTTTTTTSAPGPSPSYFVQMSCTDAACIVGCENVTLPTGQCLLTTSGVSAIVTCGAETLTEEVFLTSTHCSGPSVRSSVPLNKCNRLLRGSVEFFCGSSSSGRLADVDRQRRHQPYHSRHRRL
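Detergent-free condition (0.00005% Triton X-100) in acetate buffer pH 5.5 with DTT. 1.5 nM enzyme and compound were pre-mixed 15 min, then 2 uM Z-FR-AMC substrate added; reaction progress from fluorescence change between first and third reads (60 s).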
Cruzain inh Det – qHTS Assay for Promiscuous and Specific Inhibitors of Cruzain (with detergent) | AID 1478, 2009 | 0.43% of 200,000 active | purified cruzain, Z-FR-AMC fluorescence, 0.01% Triton | Potency, µM, inactives show max response, negative = inhibition, most hits filed as inhibitors;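 also: plate controls were neutral wells for no effect and buffer without enzyme for full effect; nearly all actives have a fitted effect of over 40% in size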
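Cysteine protease activity tested under reducing, mildly acidic conditions (100 mM sodium acetate pH 5.5, 5 mM DTT) plus 0.01% Triton X-100. Cruzain 1.5 nM; substrate Z-FR-AMC 2 uM; 15 min compound preincubation at room temperature.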
* = called active by the depositor; ? = inconclusive. An excerpt weighted towards active compounds, which were near 2.4% of everything screened. Calls follow the shape of the dose curve; as a rule, active = well fitted curve in the direction sought with a large enough effect; inconclusive = small, poorly fitted or top-dose-only effect, or another doubt; inactive = no such curve, though single readings can be large; an effect the other way counts as inactive or inconclusive. Potency is read from the fitted curve at half-maximal effect.

SMILES	Cruzain noTriton	Cruzain inh Det
O=C1C2C3C=CC(C4CC34)C2C(=O)N1/N=C/c1ccc([N+](=O)[O-])s1 (stereo unspecified)	-1%	-2%
O=C(OCC(=O)N1CCc2ccccc2C1)c1ccc(N2CCOCC2)c([N+](=O)[O-])c1	5%	-7%
CCOc1ccc(NC(=O)c2ccc3c(c2)CCN3S(=O)(=O)c2ccc(Cl)cc2)cc1	?	-2%
CN(C)c1ccc(CNC(=O)CN2C(=O)CCn3nc(-c4cn(C)c5ccccc45)cc32)cc1	?	-4%
CCOC(=O)C1=C(C)NC(=O)N[C@@H]1c1coc2cc(C)cc(C)c2c1=O	-12%	-1%
CC1Cc2nc(SCC(=O)Nc3ccc4c(c3)OCO4)n(Cc3ccccc3)c(=O)c2S1 (stereo unspecified)	32µM*	-2%
Clc1cccc(/C=N\Nc2nccs2)c1	16µM*	25µM*
Cc1c(C(=O)N(Cc2ccc(N(C)C)cc2)Cc2ccco2)oc2cc(Br)ccc12	-9%	-3%
COc1ccc(-c2noc(-c3ccccc3OCC(=O)Nc3ccc(C(C)=O)cc3)n2)cc1	-5%	-10%
Cc1ccccc1N(C)C(=O)c1noc2c1COc1ccccc1-2	12%	-4%
Cc1cc(C)c2c(-n3cccc3)c(C(=O)NCCc3ccccc3)sc2n1	12%	-4%
CN(C)c1ccc(C(=O)NCc2ccc3c(c2)CCN3C(=O)c2ccccc2)cc1	7%	-4%
O=C(Nc1ccc(Cl)cc1)Nc1nnc(CSCc2ccccc2Cl)s1	6.3µM*	-1%
COc1cccc(/C=N/NC(=O)CC2C(=O)NN=C2C)c1OC (stereo unspecified)	0%	-10%
COc1ccc(NC(C)C(=O)N/N=C/c2ccccc2OCc2cccc(Br)c2)cc1 (stereo unspecified)	?	-5%
Fc1ccccc1-c1nc(-c2ccccc2)no1	11%	-5%
O=C(NC1CCN(C(=O)N2c3ccccc3Sc3ccccc32)CC1)c1ccccc1F	20µM*	-6%
COc1ccccc1CNC(=O)CCC(=O)N1CC2CCCN2c2ccccc21 (stereo unspecified)	-14%	-4%
O=C(CN1CCc2ccccc21)Nc1ccc2c(c1)OCO2	13µM*	-2%
O=C(Nc1nc(-c2ccc(S(=O)(=O)N3CCCCCC3)cc2)cs1)c1ccccc1	10µM*	-3%
Cc1ccc(S(=O)(=O)NCC(=O)OCN2C(=O)c3ccccc3C2=O)cc1	25µM*	22µM*
COc1ccc(NC(=O)/C(C#N)=C/c2cc(C)n(-c3ccc(F)cc3)c2C)cc1	-15%	0%
Cc1nc2sc(C(N)=O)c(N)c2c(-c2ccc(Br)cc2)c1C(=O)Nc1ccc(Cl)cc1	?	-26%
CCN(CC)c1ccc(/C=N/Nc2nc3ccccc3[nH]2)cc1	?	-10%
COc1ccc([N+](=O)[O-])cc1NC(=O)CSc1ccccc1	7%	-9%
SMILES	Cruzain noTriton	Cruzain inh Det
Cc1cc(NC(=O)CSc2nc3c(sc4ccccc43)c(=O)n2CCc2ccccc2)n[nH]1	7.9µM*	8%
COc1cc(/C=N/N=C(/N)c2nonc2N)cc(Br)c1OCc1cccc(C)c1	-12%	4%
C[C@H]1C(c2cccc(Cl)c2)=NN(c2ccccc2)[C@@H]1CO	?	0%
Cc1ccc2[nH]c(=O)c(CN(Cc3ccccc3)Cc3nnnn3C3CCCC3)cc2c1	12%	-12%
CCOc1ccc(Br)cc1S(=O)(=O)Nc1ccc(C(=O)Nc2ccccc2OC)cc1	16µM*	-5%
COc1ccc(CNC(=O)c2cc3c(=O)oc4ccc(C)cc4c3s2)c(OC)c1	9%	-1%
C/C(=N/NC(=O)c1ccc(Cl)s1)c1ccc(NC(=O)COc2ccc(Cl)cc2)cc1	20µM*	-5%
Cc1ccccc1NC(=O)CSc1nc2c(c(-c3ccco3)c1C#N)CCCC2	7.9µM*	-5%
CCc1cccc(NC(=O)Cn2nc(C)c3sc4ccccc4c3c2=O)c1	?	-8%
COc1ccc(C2=C(C)C(=O)N(Cc3ccc(C(=O)Nc4cc(C)ccc4C)cc3)S2(=O)=O)cc1	?	-8%
COc1ccc([N+](=O)[O-])cc1C1NN=C(c2ccccc2O)S1 (stereo unspecified)	20µM*	0%
COc1cc(Cl)c(C)cc1NC(=O)c1cc(CN2CCOCC2)on1	26%	-6%
CC(Oc1ccc2c(-c3ccccc3)cc(=O)oc2c1)C(=O)O (stereo unspecified)	-4%	-1%
O=c1c2ccccc2c(C=Nc2ccc(S(=O)(=O)N3CCCCC3)cc2)c(O)n1-c1ccc(Cl)cn1	7.9µM*	4%
Cc1cc(-n2c(C)nc3ccccc3c2=O)ccc1NC(=O)c1ccc(C)c([N+](=O)[O-])c1	8%	-4%
COc1ccc(OC)c(/C=C(/C#N)c2nc(-c3ccc(-c4ccccc4)cc3)cs2)c1	0%	-1%
CCOC(=O)c1sc(NC(=O)CSc2nnnn2-c2ccc(C)cc2)c(C(=O)OCC)c1C	-29%	1%
Cc1ccc(NC(=O)CCn2nc(C)c(S(=O)(=O)N3CCCCC3)c2C)cc1Cl	?	-8%
c1cn2cc(CSC3CCCCC3)nc2s1	-4%	-1%
CCc1ccccc1NC(=O)Cn1cc2c(n1)CCC(C)C2 (stereo unspecified)	27%	-4%
CCOC(=O)c1ccc(NC(=O)CC2Nc3cc(C)c(C)cc3NC2=O)cc1 (stereo unspecified)	-8%	-6%
COc1ccc2c(Sc3ccccc3)c(C(=O)N3CCC(C)CC3)[nH]c2c1	?	-7%
COc1ccc(C)cc1NC(=O)C(OC(=O)CNC(=O)c1ccc(Br)cc1)c1ccccc1 (stereo unspecified)	10µM*	7.9µM*
CCc1cccc(NC(=O)Cn2c(=O)n(CCc3ccc(OC)c(OC)c3)c(=O)c3ccccc32)c1	17%	1%
COc1cc(NC(=O)COC(=O)c2ccccc2F)cc(OC)c1	4%	-2%
SMILES	Cruzain noTriton	Cruzain inh Det
N[C@@H](CNO)C(=O)O	-7%	1%
Cc1ccc(S(=O)(=O)NNC(=O)c2cc3cc4ccccc4nc3s2)cc1	-5%	-14%
COc1ccccc1-c1cc(C(=O)Nc2ccc(F)cc2F)no1	13µM*	1%
O=C(O)C(Cc1cccs1)C(=O)O	0%	5%
COc1cc(NC(=O)CC2C(=O)N(c3ccc(Cl)cc3)C(=O)N2Cc2cccs2)cc(OC)c1 (stereo unspecified)	-9%	-8%
O=C(CCCSc1nc2ccccc2[nH]1)Nc1nnc(-c2ccccc2)o1	-1%	2%
COc1ccc(NS(=O)(=O)c2ccc(N/N=C(\C)c3ccncc3)c([N+](=O)[O-])c2)cc1	13µM*	-8%
Cc1cccc(S(=O)(=O)Nc2nc3ccccc3nc2Nc2ccc3c(c2)OCO3)c1	16µM*	-6%
O=C(NC1=NCCS1)c1csc2ccccc12	16µM*	-14%
Cc1cc(C)c(S(=O)(=O)N2CCN(c3ccc([N+](=O)[O-])c(NCc4ccco4)c3)CC2)c(C)c1	6.3µM*	0%
Cc1cccc(-c2noc(-c3cccnc3NCc3ccco3)n2)c1	-4%	-15%
Cc1cc(Br)ccc1NC(=O)C1(S(=O)(=O)c2ccc(Cl)cc2)CC1	-14%	-8%
